Assay outcomes: PubChem, National Center for Advancing Translational Sciences (NCATS)
VACV Venus inh: vaccinia inhibition (Venus reporter). Vaccinia virus Venus reporter expression, fluorescence. Potency, µM (doses to about 36.5 µM), for inactives: top-dose activity change, negative = inhibition, hits mostly inhibitors. 0.46% of 330,000 active; calls by dose curve; tested in A549 cells; note: potency is the fitted concentration of half-maximal effect; nearly all actives have a fitted effect of over 30% in size
HCMV antiviral: human cytomegalovirus inhibition; HFF cells, HCMV-luciferase reporter, 72 h; stronger effect = lower value; activity change, negative = inhibition, % at 57.5 µM; 4.5% of 410,000 active; AID 1259415; in the data active = activity change below about -60%; inconclusive = no clear call, values can overlap the other calls; inactive = above about -39%
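Cell-based, HFFs, 1000 cells/well, 16 h 37C; cpds in DMSO + HCMV-luc, MOI 1 PFU/cell; 72 h 37C; OneGlo luminescence after 5 min RT; norm. to buffer vs Salinomycin 10uM.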
Vaccinia mCherry: vaccinia inhibition (mCherry reporter). 0.63% of 310,000 active. Vaccinia virus mCherry reporter infection, fluorescence. Potency, µM (highest dose often 36.5 µM), inactives show top-dose activity change, negative = inhibition, actives largely listed as inhibitors; calls by dose curve; tested in A549 cells; note: potency is the fitted concentration of half-maximal effect; nearly all actives have a fitted effect of over 35% in size
HCV inhibitor: HCV inhibition; Potency, µM (highest dose often 41.8 µM), for inactives: at the highest dose activity change, negative = inhibition, hits mostly inhibitors; 3.4% of 340,000 active; Huh7.5.1 HCVcc-Cre infection, luciferase reporter, 44 h; active = well fitted inhibition curve with a large enough effect; inconclusive = small, poorly fitted or top-dose-only effect, or another doubt; inactive = no such curve, though single readings can be large or run the other way; note: potency is the fitted concentration of half-maximal effect
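Infectious HCVcc-Cre (~0.5 moi) was added to cells just after compound, with cells seeded 4 h earlier at 1,000 per well. Luciferase activity after 44 h culture reported infection; substrate was incubated 15 min at room temperature before reading.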
FMDV antiviral: blocks foot and mouth disease virus. Potency, µM (doses to about 57.9 µM), inactives show at the top dose activity change, negative = inhibition, actives largely listed as inhibitors. 1.2% of 410,000 active. FMDV antiviral cell-based qHTS. AID 1159524; calls by dose curve; tested in HEK293T cells; note: read-out not given here; potency is the fitted concentration of half-maximal effect; nearly all actives have a fitted effect of over 45% in size
* marks the source's active call; other numbers are inactive results; i = inactive; ? = inconclusive; / = not tested or not shown; ! = not confirmed by another sample; [ ] = remark or other dose. The list is not random: actives were taken first. Their share in the collection is about 7.3%. % is set by controls: 0 for no effect and ±100 for the full control effect.

SMILES	VACV Venus inh	HCMV antiviral	Vaccinia mCherry	HCV inhibitor	FMDV antiviral
O=C(CSCc1ccccc1)N/N=C/c1cc2c(cc1Br)OCO2	-16%	-73*	-21%	?	-7%
COc1ccc(-c2cnc3c(NC=O)cc(-c4ccccc4)cn23)cc1OC	?	66	1.3µM*	/	?
COc1cccc(/C=N/NC(=O)CNC(=O)C(c2ccccc2)c2ccccc2)c1O	?	17	3.5µM*	?	39%
CCN(CC)S(=O)(=O)c1cccc(NC(=O)CCNC(=O)c2ccc([N+](=O)[O-])cc2)c1	/	0	/	?	-25%
COc1cc(OC)c(-c2cc(C(=O)NCc3ccc(F)cc3)c3c(-c4ccccc4)[nH]nc3n2)cc1OC	-26%	-93*	?	/	-9%
CC(C)C[C@H]1COc2cccc(NCCO)c2S(=O)(=O)N1	/	-7	/	/	/
Brc1ccc2c(c1)-c1ccccc1C1=NCCN12	?	-69*	?	/	?
COc1ccc(-c2n(Cc3ccccc3)c3ccccc3[n+]2Cc2ccccc2)cc1	/	-98*	/	?	?
CC(C)C[C@H](NC(=O)c1nc[nH]c1C(=O)NC(c1ccccc1)c1ccccc1)C(=O)OCc1ccccc1	?	18	?	?	0%
CN1C2=NCCN2C(=O)c2cc(Cl)ccc21	-11%	53	-7%	1%	6%
CCOC(=O)c1ccccc1NC(=O)COC(=O)c1cc([N+](=O)[O-])ccc1N1CCOCC1	-26%	-17	i	2.2µM*	?
CC(C(=O)NCc1ccc(F)cc1)n1ccc2cc(S(=O)(=O)N3CCCC3)ccc21 (stereo unspecified)	-23%	-28	-23%	11µM*	-20%
CC(=O)Nc1cc(-c2ccc(N3CCN(C)CC3)cc2)cn2c(-c3ccc(F)c(Cl)c3)cnc12	?	-30	?	/	-27%
CCC(C)NC(=O)Nc1ccc(Br)cc1 (stereo unspecified)	-15%	?	i	5%	6%
NC(c1ccc(F)c(F)c1)c1nc(-c2ccc3ccccc3c2)cs1 (stereo unspecified)	3%	-82*	?	/	27%
COCC(=O)Nc1cc(C(=O)N2CC3CCC2C3)c2c(c1)nc(-c1ccncc1)n2C (stereo unspecified)	-1%	/	-14%	/	-3%
CN(CC(=O)O)c1ccc(/C=C/c2ccnc3ccccc23)cc1	-4%	/	-2%	/	/
COc1cc(CN(C(=O)COc2ccccc2Cl)c2ccccn2)cc(OC)c1OC	-10%	26	i	/	-5%
COc1ccccc1C1NC(c2ccc3c(c2)OCO3)=CC(c2ccccc2O)N1 (stereo unspecified)	7%	/	-12%	/	/
COc1ccc(OC)c(-c2cc(C(=O)Nc3c(C)nn(Cc4ccccc4C)c3C)no2)c1	/	-23	/	3.2µM*	?
COc1ccccc1NC(=O)c1nc(SCc2ccccc2F)ncc1Cl	-17%	/	18%	/	/
O=C(CN(CC(=O)NCc1ccccc1)CC(=O)NCc1ccccc1)NCc1ccccc1	/	-3	/	/	/
Cc1ccnc(NS(=O)(=O)c2ccc(NC(=O)C(C)(C)Oc3ccc(Cl)cc3)cc2)n1	11%	4	-12%	/	51%
Cc1[nH]c2ccccc2c1CCN(Cc1cccnc1)C(=S)Nc1cccc(F)c1	-20%	-6	-29%	16µM*	4%
CCCCNc1c(-c2ccc(Sc3ccc(OC)cc3)cc2)nc2cc(C)ccn12	?	29	?	10µM*	?
SMILES	VACV Venus inh	HCMV antiviral	Vaccinia mCherry	HCV inhibitor	FMDV antiviral
COc1cc(C(=O)Nc2ccc3nc4n(c(=O)c3c2)CCCCC4)cc(OC)c1OC	-1%[7.34 µM]	9	-10%[7.34 µM]	11µM*	10µM*!
Cc1cccc(N2CCN(C(=S)Nc3ccc4nc5n(c(=O)c4c3)CCCCC5)CC2)c1C	-12%	73	-12%	6.3µM*	?
Cc1cccc(/C(N)=N/OC(=O)c2cccc3ccccc23)c1	/	173	/	/	/
CCCCCCSc1cc(-c2nc3ccc(Cl)cn3c2NCCCC)ccc1OC	0%	?	-8%	6%	-26%
CC1=Nc2cc(C(=O)NCCCOC(C)C)ccc2Sc2ccc(C)cc21	?	-76*	?	-11%	15%
NC(=O)C1CCCN(Cc2ccc3c(c2)CN(Cc2ccccc2)CCO3)C1 (stereo unspecified)	1%	/	-5%	/	2%
COCCN(Cc1cc2cc3c(cc2nc1Cl)OCO3)C(=O)c1ccc(C)cc1	/	-69*	/	?	?
O=c1cc(C(Cl)(Cl)Cl)oc2c1ccc1ccccc12	-29%	-105*	?	?	14µM*
Cc1cc[n+](CC(=O)c2ccccc2)c2ccccc12	3%	-14	5%	-22%	-8%
CCc1ccc(NS(=O)(=O)c2ccc(-c3cc(C)no3)cc2)cc1	-15%	?	-12%	/	15%
CCN1CCCC1CNC(=O)c1cc(NC(C)=O)c(N(C)C)cc1OC (stereo unspecified)	/	-68*	/	8%	20%
COc1ccc(OC)c(Nc2ncnc3ccc(Br)cc23)c1	/	-63*	/	?	-26%
CN(C)c1ccc(/C=C/c2cccc[n+]2[O-])cc1	-8%	135	i	11%	5%
COc1ccccc1/C=C/c1nc2ccccc2s1	-10%	/	14%	/	/
CCOC(=O)c1cccc(NS(=O)(=O)c2ccc3[nH]c4c(c3c2)CCCC4)c1	-14%	-14	-20%	/	29%
Cc1ccc(Cl)cc1NC(=O)Cn1cc(S(=O)(=O)Cc2ccccc2Cl)c2ccccc21	-30%	0	-30%	/	11%
C=CCNc1nc(-c2cccc(OC)c2O)nc2ccccc12	/	11	/	16µM*	-8%
CC(C)C[C@H](NC(=O)c1nc[nH]c1C(=O)N[C@@H](CC(C)C)C(=O)OC(C)(C)C)C(=O)OC(C)(C)C	10µM*	-23	?	?	40µM*
Cc1cccc2cc(CN(C(=O)c3ccc(N4CCCCC4)cc3)C3CC3)c(N3CCC(O)CC3)nc12	-5%	/	-21%	/	-9%
CC(C)Oc1ccc(CNS(=O)(=O)c2ccc3c(c2)C(C)(C)C(=O)N3C)cc1	-5%	-6	-16%	/	4%
COc1ccccc1OC(=O)c1cc2ccccc2oc1=O	5%	23	-22%	34%	19%
N#Cc1nc(COc2cccc(Cl)c2)oc1NCCc1ccccc1	-7%	8	-2%	/	-1%
